# In all, about 52,000 compounds went through this assay and about 4,300 (8.3%) were called active. Cut-off read from the data, not from the text of the source: active = survival mostly below about 52% (no sharp cut-off); inactive = mostly above about 56%. The list comes from a sample in which actives are over-represented; it also holds similar structures and randomly drawn compounds.
# Tested on: DeltatarO mutant
# Experiment: S. aureus survival, RN4220 and DeltatarO strains – OD600, teichoic acid synthesis inhibitors, primary screen (AID 463173)
# Conditions: S. aureus RN4220 wild type/DeltatarO growth, OD600, 18 h, hits give low values, screened at 18.75 µg/mL (by protocol)
row,Compound,survival
1,CCN1CCc2nc3sc(C(=O)Nc4cccc(Cl)c4C)c(N)c3cc2C1,125% (inactive)
2,O=S(=O)(Nc1ccc(-c2nc3ccccc3o2)cc1)c1ccccc1,24% (active)
3,Cc1ccc(NC(=O)CN(C)S(=O)(=O)c2cnc[nH]2)cc1,102% (inactive)
4,Cc1ccc(C)c(NC(=O)CN(C)S(=O)(=O)c2cccc3cccnc23)c1,85% (inactive)
5,O=C(CSc1nc(-c2ccccc2)[nH]c1-c1ccccc1)Nc1ccc2c(c1)OCO2,67% (inactive)
6,Cc1c(C(=O)OCCOc2ccccc2)[nH]c2c1C(=O)CC(c1ccc(C(C)(C)C)cc1)C2 (stereo unspecified),70% (inactive)
7,CCCCOc1ccc(C2=NC(c3ccncc3)=Nc3ccc(Br)cc3N2)cc1,12% (active)
8,COc1ccccc1N1CCN(c2ncnc3c2cnn3C)CC1,83% (inactive)
9,COc1ccccc1OCCn1c(-c2ccc(Cl)cc2)nc2ccccc2c1=O,77% (inactive)
10,CCc1ccc(S(=O)(=O)Nc2cc3c(cc2N2CCOCC2)n(C)c(=O)c(=O)n3C)cc1,6% (active)
11,CCOc1cc(CNC(=O)Cn2c(=O)c3cccn3c3ccc(F)cc32)cc(OCC)c1OCC,50% (inactive)
12,CSc1ncc(C(=O)N2CCN(c3cccc(C(F)(F)F)c3)CC2)c(C)n1,69% (inactive)
13,Cc1cccc(OC(=O)CSc2nnc(-c3ccc4c(c3)OCO4)o2)c1C,72% (inactive)
14,Cc1ccc(Nc2c(-c3c[nH]c4ccccc34)nc3cc(C)ccn23)cc1,80% (active)
15,CCOc1cccc2sc(N3CCN(C(=O)C(C)(C)C)CC3)nc12,77% (inactive)
16,COc1cccc(CNC(=O)CSC2=Nc3ccccc3C3=NC(C(C)C)C(=O)N23)c1 (stereo unspecified),69% (inactive)
17,CC(C)c1ccc(S(=O)(=O)c2nnn3c2nc(NC2CCCC2)c2sccc23)cc1,65% (inactive)
18,COc1cc(OC)c(NC(=O)C(NS(=O)(=O)c2cccc3nsnc23)c2ccccc2)cc1Cl (stereo unspecified),60% (inactive)
19,COc1ccc(-n2c(=O)c3c4c(sc3n(Cc3ccc(F)cc3)c2=O)CCCC4)c(OC)c1,47% (inactive)
20,CCCN(CCC)CCNC(=O)c1sc2nc3n(c(=O)c2c1C)CCCCC3,62% (active)
21,CCOC(=O)c1c(-c2ccccc2)oc2cc(Br)c(OCC(N)=O)cc12,79% (inactive)
22,Cc1ccc(C)c(N2CCN(C(=O)CN3C(=O)COc4ccc(S(=O)(=O)N5CCCC5)cc43)CC2)c1,85% (inactive)
23,COc1ccc(OC)c(NCc2cccn2-c2nnc(N3CCCCC3)s2)c1,93% (inactive)

row,Compound,survival
1,Cc1ccc2c(CNCC(C)c3ccccc3)c(C(=O)O)n(Cc3ccccc3C)c2c1 (stereo unspecified),70% (inactive)
2,COc1ccccc1-c1nc(S(=O)(=O)c2ccc(Cl)cc2)c(N2CCCCCC2)o1,60% (inactive)
3,CCCOc1ccc(-c2nc(SC)[nH]c(=O)c2C#N)cc1OC,79% (inactive)
4,O=C(CN1CCC(NC(=O)NC2CCCCC2)CC1)Nc1cccc(I)c1,100% (inactive)
5,CCCN(CCC)S(=O)(=O)c1ccc(C(=O)N2CCn3c4c(c5cc(C)ccc53)CCCC42)cc1 (stereo unspecified),58% (inactive)
6,Cc1ccccc1-n1nc(CO)c(C(=O)NCCc2ccccc2)n1,86% (inactive)
7,CC(=O)c1cccc(NC(=O)c2cnn(-c3cccc(C)c3)c2-n2cccc2)c1,99% (inactive)
8,Cc1ccc(S(=O)(=O)N2CCCC2C(N)=O)cc1 (stereo unspecified),59% (inactive)
9,CCOc1ccc(NC(=O)c2cc3c(s2)-c2ccccc2OC3)cc1,95% (inactive)
10,COc1cccc(NC(=O)CCc2nc3c(C)nn(-c4ccc(C)cc4)c3n(C)c2=O)c1,81% (inactive)
11,CCOc1ccc(NC(=O)C2CCC(CNS(=O)(=O)c3ccc4c(c3)CCCC(=O)N4)CC2)cc1 (stereo unspecified),47% (active)
12,COc1ccc(NC(=O)Cn2nnc3sc4c(c3c2=O)CCCC4)cc1,61% (inactive)
13,Cc1cc(OC(C)C(=O)Nc2cccc(-c3nc4ccccc4o3)c2)cc(C)c1Cl (stereo unspecified),46% (active)
14,CCN(CC)c1ccc(NC(=O)c2ccccc2F)cc1,63% (active)
15,CC1C(=O)Nc2ccc(S(=O)(=O)Nc3ccccc3Br)cc2NC1=O (stereo unspecified),90% (inactive)
16,Cc1ccccc1C(=O)Nc1c(C)nc2ccccn2c1=O,37% (active)
17,CCc1ccc2oc(C(=O)Nc3nc(-c4ccccc4)ns3)c(C)c2c1,53% (inactive)
18,Cc1cc(C)cc(NC(=O)CSc2nnc(COc3ccccc3Cl)o2)c1,12% (active)
19,Cc1cccc(N(C)S(=O)(=O)c2nnc(NC(=O)C3CCCCC3)s2)c1,72% (inactive)
20,Cc1cc(NC(=O)c2ccc3c(c2)N(Cc2cccc(Cl)c2)C(=O)c2ccccc2S3(=O)=O)ccc1Br,90% (inactive)
21,CCOC(=O)c1cc2c(=O)n3ccccc3nc2n(CCCOC)c1=NC(=O)c1cc2ccccc2o1,65% (inactive)
22,CCN1CCN(c2ncc3c(n2)CCN(Cc2ccccc2C)C3)CC1,-1% (active)
23,CC1CCN(CC(=O)Nc2ccc3ccccc3c2)CC1,107% (inactive)

row,Compound,survival
1,CC(C)NC(=O)c1nc2ccccc2s1,88% (inactive)
2,Cc1cc(-c2ccc(C)c(S(=O)(=O)N(Cc3cccs3)C(C)C)c2)on1,65% (inactive)
3,COc1ccc(C2(NC(=O)c3ccc(Cn4cc(Cl)cn4)o3)CCCCC2)cc1,102% (inactive)
4,Cn1cccc1/C=N/NC(=O)c1ccccn1,77% (inactive)
5,Cc1ccc(C(=O)c2cn(Cc3ccccc3)c3nc(C)ccc3c2=O)cc1,76% (inactive)
6,COc1ccc(F)cc1S(=O)(=O)Nc1cccc(-c2ccc(N3CCC(C)CC3)nn2)c1,109% (inactive)
7,Cc1ccc2c(c1)N(C(=O)N1CCC(C(=O)NC3CCCCCC3)CC1)CC(C)O2 (stereo unspecified),72% (inactive)
8,COc1ccc2c(C)c(CCC(=O)NCc3ccccc3Cl)c(=O)oc2c1C,63% (inactive)
9,CCOC(=O)c1cnc(SCC(=O)OC)nc1N,95% (inactive)
10,O=c1[nH]cnc2nc3c4ccccc4c4ccccc4c3nc12,74% (inactive)
11,Nc1c(C(=O)Nc2ccc(C(F)(F)F)cc2)sc2nc(-c3cccs3)ccc12,70% (inactive)
12,COc1ccc(C(C)C)cc1S(=O)(=O)NCCc1c(C)[nH]c2ccc(C)cc12,84% (inactive)
13,CCC(Oc1ccc(F)cc1)C(=O)Nc1nc2c(s1)CCCC2 (stereo unspecified),83% (inactive)
14,O=C(NC1CCCCC1)c1ccc(CSc2nc3cccnc3n2Cc2ccccc2)cc1,102% (inactive)
15,CCC(CC)c1nnc(NC(=O)CS(=O)(=O)Cc2ccccc2)s1,70% (inactive)
16,COc1ccc(NC(=O)CC2Nc3cccc4cccc(c34)NC2=O)cc1 (stereo unspecified),41% (active)
17,Cc1ccc2c(CNCc3cccs3)c(C(=O)O)n(Cc3ccc(F)cc3)c2c1,82% (inactive)
18,COc1ccc(OC)c(CCNC(=O)CCn2c(=O)c3cccn3c3ccc(F)cc32)c1,58% (inactive)
19,Cc1ccc(N(CC(=O)NC(C)c2ccccc2)S(=O)(=O)c2c(C)noc2C)cc1 (stereo unspecified),74% (inactive)
20,Cc1cc(C)cc(-n2ccn(Cc3ccc(F)cc3)c(=O)c2=O)c1,71% (inactive)
21,COc1ccc(NC(=O)Cn2c(=O)n(-c3cccc(C)c3)c(=O)c3c2c2cc(C)ccc2n3C)cc1OC,79% (inactive)
22,Cc1ccc(-c2ccc(=O)n(CC(=O)NCCc3ccccc3)n2)cc1,57% (inactive)
23,Cc1cc(C)c2c(n1)SCC(=O)N2CC(=O)Nc1ccc(C)c(C)c1,115% (inactive)

row,Compound,survival
1,CCn1c(CNC(=O)C23CC4CC(CC(C4)C2)C3)nnc1SCC(=O)Nc1ccc(F)cc1,71% (inactive)
2,CCOc1ccc(NC(=O)Cc2c[nH]c3ccccc23)cc1,80% (inactive)
3,Cc1ccc(-c2nc3cc(Cl)ccc3o2)cc1NC(=O)COc1ccc(F)cc1,53% (inactive)
4,COc1ccccc1-c1cc(-c2ccc(O)cc2)nc(N)c1C#N,12% (active)
5,CC(C)(C)OC(=O)N1CCC(c2c(C(=O)NCc3cccs3)cnn2-c2cccc(F)c2)CC1,-5% (active)
6,O=C(CSc1nc(O)cc(=O)[nH]1)Nc1ccccc1,82% (inactive)
7,COc1ccc(OC)c(CCNC(=O)c2csc3c2CCCCC3)c1,44% (active)
8,CNS(=O)(=O)c1cn(CC(=O)N2CCN(c3ccccc3F)CC2)cc1S(=O)(=O)NC,71% (inactive)
9,COc1ccccc1N1CCN(c2cc(C)nc3nc(-c4ccc(Cl)cc4)nn23)CC1,38% (active)
10,Cc1c(C(=O)O)oc2c1-c1nn(Cc3ccc(Cl)cc3)cc1CC2,89% (inactive)
11,CN(Cc1ccccc1)C(=O)CSc1nc2ccccc2n1Cc1ccccc1F,86% (inactive)
12,COc1ccc(-c2nn(C)c3sc(C(=O)N4CCN(c5cc(Cl)ccc5C)CC4)cc23)cc1OC,103% (inactive)
13,COCCn1c(CNC(=O)c2cccc(C)c2)nc2cccnc21,95% (inactive)
14,COc1ccc(-c2csc(C)n2)cc1,75% (inactive)
15,CCc1ccccc1N1C(=O)CC(N2CCc3ccccc32)C1=O (stereo unspecified),102% (inactive)
16,CCOc1ccc(-c2nnc(SCC(=O)NCCc3ccc(OC)c(OC)c3)nc2-c2ccc(OCC)cc2)cc1,98% (inactive)
17,CCOC(=O)N1CCN(C(=O)CN(c2cccc(Cl)c2C)S(=O)(=O)c2ccc(C)cc2)CC1,119% (inactive)
18,Cc1cccc(N2CCN(C(=O)Cn3cnc4sc(C)c(S(=O)(=O)N5CCN(c6ncccn6)CC5)c4c3=O)CC2C)c1 (stereo unspecified),67% (active)
19,COc1ccccc1/C=C/c1nc(C#N)c(NC2CCCCC2)o1,85% (inactive)
20,COc1ccc(OCC(=O)Nc2ccc(-c3nc4ncccc4o3)cc2)cc1,84% (inactive)
21,Cc1cc(=O)n(Cc2ccccc2)c(=O)n1Cc1ccccc1,89% (inactive)
22,COc1ccc(CCNC(=O)CCCCn2c(=O)c3ccccc3n(CC(=O)Nc3c(C)cccc3C)c2=O)cc1OC,115% (inactive)

# — PubChem BioAssay AID463173 (ICCB-Longwood Screening Facility, Harvard Medical School, 2010)
